Assay outcomes from PubChem.
IL1B secr inh: qHTS for Inhibitors of Inflammasome Signaling: IL-1-beta AlphaLISA Primary Screen | THP-1 LPS/ATP IL-1B secretion, AlphaLISA, 16 h; hits give low values | activity change, % at 57.5 µM | hit rate 4.7% among 360,000 | AID 743279, 2014; in the data active = activity change below about -50%; inconclusive = mostly about -30% to -49%
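THP-1 cells pretreated 1 hr with compounds (up to 57.5 uM final), then stimulated with LPS (250 ng/mL final) plus ATP (1.25 mM final); secreted IL-1B measured by AlphaLISA after 16 hr, decreased signal indicating inhibition.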
TGFb inhibitor: qHTS for Inhibitors of TGF-b | HepG2 CAGA-GFP TGF-b/SMAD3 reporter, GFP fluorescence, 18 h; TGF-beta stimulated, 500 pg/mL final | Potency, µM (series often up to 46.1 µM), actives largely listed as inhibitors | hit rate 1.2% among 410,000; note: nearly all actives have a fitted effect of over 65% in size
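HEPG2 CAGA-GFP reporter cells (1000/well, DMEM with 1% FBS) received compounds, then recombinant TGF-beta at 500 pg/mL final for 18 hours at 37 degrees C. Per-cell GFP summed per well was normalised to unstimulated and stimulated DMSO controls before curve fitting.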
DT40 TDP1 no CPT: qHTS for Inhibitors of human tyrosyl-DNA phosphodiesterase 1 (TDP1): qHTS in cells in absence of CPT | DT40 Tdp1-/- hTDP1 cells, no CPT, ATP luminescence, 48 h | Potency, µM (titrated, usually from 46.2 µM), actives largely listed as inhibitors | hit rate 15% among 420,000; note: nearly all actives have a fitted effect of over 55% in size
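Seeded 400 DT40-hTDP1 cells/well (vehicle DMSO, no 20 nM CPT); pinned compounds; ≥48 hr at 37 °C; CellTiter-Glo luminescence as viability measure.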
TDP1 block: qHTS Assay for Inhibitors of Tyrosyl-DNA Phosphodiesterase (TDP1); AID 485290, 2010; hit rate 0.28% among 350,000; recombinant TDP1, AlphaScreen DNA substrate cleavage; Tyrosyl-DNA phosphodiesterase 1 (Homo sapiens), Q9NUW8; Potency, µM (doses to about 130 µM), hits mostly inhibitors; note: nearly all actives have a fitted effect of over 40% in size
Target sequence (Q9NUW8 whole entry, looked up): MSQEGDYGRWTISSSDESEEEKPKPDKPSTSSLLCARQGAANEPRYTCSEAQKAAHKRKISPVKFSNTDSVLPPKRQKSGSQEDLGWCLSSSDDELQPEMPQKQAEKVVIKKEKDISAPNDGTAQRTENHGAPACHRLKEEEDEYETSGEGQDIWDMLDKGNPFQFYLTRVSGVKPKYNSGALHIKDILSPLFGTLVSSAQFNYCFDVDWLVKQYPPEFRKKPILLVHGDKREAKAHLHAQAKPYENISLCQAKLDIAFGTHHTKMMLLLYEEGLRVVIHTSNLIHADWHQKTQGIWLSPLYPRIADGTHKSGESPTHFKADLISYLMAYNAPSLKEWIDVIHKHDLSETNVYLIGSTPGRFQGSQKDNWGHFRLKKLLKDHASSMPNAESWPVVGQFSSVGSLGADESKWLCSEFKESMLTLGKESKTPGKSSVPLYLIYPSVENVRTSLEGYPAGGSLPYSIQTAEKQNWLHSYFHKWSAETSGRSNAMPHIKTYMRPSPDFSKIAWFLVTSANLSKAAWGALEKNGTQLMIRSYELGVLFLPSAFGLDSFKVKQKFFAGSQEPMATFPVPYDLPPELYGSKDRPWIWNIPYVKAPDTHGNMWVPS
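Steps: enzyme plus compound, 15 min RT; add biotin/phosphotyrosine-FITC oligonucleotide (15 nM final), react 5 min; add donor/acceptor beads (10 ug/ml final), 10 min; read AlphaScreen. Tdp1 at 1 nM final.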
TDP1 cell CPT: qHTS for Inhibitors of human tyrosyl-DNA phosphodiesterase 1 (TDP1): qHTS in cells in presence of CPT | chicken DT40 Tdp1-/-;hTDP1 cells + 20 nM CPT, ATP luminescence, 48 h | Potency, µM (series often up to 46.2 µM), actives largely listed as inhibitors | AID 686979, 2013 | hit rate 12% among 420,000; note: nearly all actives have a fitted effect of over 55% in size
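Chicken DT40 Tdp1-/- cells complemented with human TDP1, 400 cells/well, exposed to compounds plus 20 nM camptothecin for at least 48 h at 37 C; viability read as ATP content by CellTiter-Glo luminescence.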
HepG2 viability: qHTS for Inhibitors of TGF-b: Cytotox Counterscreen. HepG2 CAGA-GFP viability, ATP luminescence, 18 h. Potency, µM (doses to about 46.1 µM), most hits filed as cytotoxic. hit rate 0.76% among 410,000
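HepG2 CAGA-GFP cells (1000/well, DMEM with 1% FBS) received compound, then TGF-beta at 500 pg/mL final, and were incubated 18 hours at 37 degrees C. Viability was read by CellTiter-Glo luminescence. Media-only wells were set as complete cell-killing and DMSO as no toxicity.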
Large screens that a line does not name were inactive; ! = a repeat was not active. A selection: hits, their analogues and other compounds. The true share with any hit is near 19%. Unless noted, calls come from the whole dose curve; as a rule, active = well fitted curve in the direction sought with a large enough effect; inconclusive = small, poorly fitted or top-dose-only effect, or another doubt; inactive = no such curve, though single readings can be large; an effect the other way counts as inactive or inconclusive.

COc1ccc(N(C)C(=O)c2ccc3nc(-c4ccccc4)c(-c4ccccc4)nc3c2)cc1	DT40 TDP1 no CPT 18µM, TDP1 cell CPT inconclusive
O=C(N/N=C/c1cccs1)c1cc(-c2ccc3ccccc3c2)n[nH]1	IL1B secr inh inconclusive, TGFb inhibitor inconclusive, DT40 TDP1 no CPT 21µM, TDP1 cell CPT inconclusive
O=C(Cc1cccs1)Nc1ccc(Cl)cc1	DT40 TDP1 no CPT inconclusive
Cc1ccccc1Cn1c(=O)n(CCCC(=O)NCc2ccco2)c(=O)c2ccccc21	TGFb inhibitor inconclusive, DT40 TDP1 no CPT inconclusive, TDP1 cell CPT inconclusive
CCOc1ccc(N2CC(C)Cn3c2nc2c3c(=O)n(CC(=O)O)c(=O)n2C)cc1 (centres undefined)	none (no result: IL1B secr inh)
Cc1nc2sccn2c(=O)c1S(=O)(=O)N1CCN(c2cccc(Cl)c2)CC1	none (no result: TDP1 block)
COc1ccccc1NC(=O)c1c(NCc2ccc(C)o2)sc2c1CCC(C)C2 (centres undefined)	TGFb inhibitor inconclusive, DT40 TDP1 no CPT inconclusive, TDP1 cell CPT 18µM (no result: IL1B secr inh)
OC(COCCC12CC3CC(CC(C3)C1)C2)CN1CCCC1 (centres undefined)	DT40 TDP1 no CPT inconclusive, TDP1 cell CPT 18µM
N[C@H](C(=O)O)[C@H]1C[C@H]1C(=O)O	none (no result: IL1B secr inh, TGFb inhibitor, HepG2 viability)
O=C(NNc1ccc(F)cc1F)c1cccs1	none (no result: IL1B secr inh, TGFb inhibitor, TDP1 block, HepG2 viability)
C[C@H](CO)N1C[C@H](C)[C@@H](CN(C)C(=O)Nc2ccc(C(F)(F)F)cc2)Oc2ccc(NC(=O)CCC(F)(F)F)cc2C1=O	none
CCN(CCn1cccn1)C(=O)CC1C(=O)NCCN1CCc1ccccc1 (centres undefined)	none
CSc1ccccc1NC(=O)CN(C)Cc1cc(=O)n2ccsc2n1	none
COc1ccc(CNCC(O)(c2ccc(Cl)cc2)c2ccc(Cl)cc2)cc1OC	IL1B secr inh inconclusive, TGFb inhibitor inconclusive, DT40 TDP1 no CPT 6.5µM, TDP1 cell CPT 15µM, HepG2 viability 22µM
CC(C)c1ccc(S(=O)(=O)N2CCC(n3c(C(F)(F)F)nc4cccnc43)CC2)cc1	DT40 TDP1 no CPT inconclusive, TDP1 cell CPT inconclusive (no result: IL1B secr inh)
O=C(NC1CCCCC1)c1cccc2c1C(=O)c1ccc(-c3ccc(OC(F)(F)F)cc3)cc1S2(=O)=O	DT40 TDP1 no CPT 9.2µM, TDP1 cell CPT 9.2µM
COc1ccc(OC)c(NC2=NC3(CCCC3)N=C(N)N2)c1	none
COc1ccc(-c2cc3nc(-c4ccccc4)cc(N4CCN(C(C)=O)CC4)n3n2)cc1	DT40 TDP1 no CPT 2.6µM (no result: TDP1 block)
COC(=O)[C@@]1(Cc2ccc(F)cc2)[C@H]2c3cc(C(=O)N4CCCC4)n(CCc4c[nH]c5cc(F)ccc45)c3C[C@H]2CN1C(=O)c1ccccc1	none (no result: IL1B secr inh, TGFb inhibitor, DT40 TDP1 no CPT, TDP1 cell CPT, HepG2 viability)
Cc1ccc(C)c(S(=O)(=O)Nc2ccc(O)cc2)c1	DT40 TDP1 no CPT inconclusive, TDP1 cell CPT inconclusive
COC(=O)c1ccc(NC(=O)Nc2ccc(F)cc2)cc1	IL1B secr inh inconclusive, DT40 TDP1 no CPT 13µM, TDP1 cell CPT 18.4µM
O=C(Nc1nc2ccccc2[nH]1)c1ccc(Br)o1	DT40 TDP1 no CPT 15µM, TDP1 cell CPT inconclusive
Cn1cnc([N+](=O)[O-])c1S(=O)(=O)c1ccc(Cl)cc1	IL1B secr inh -138, TGFb inhibitor 11µM, DT40 TDP1 no CPT 2.9µM, TDP1 cell CPT 1.2µM, HepG2 viability 18µM
COc1cc2c(cc1OC)C(C)N(C(=O)c1ccc(Cl)c(S(=O)(=O)N3CCCCC3)c1)CC2 (centres undefined)	TGFb inhibitor inconclusive, DT40 TDP1 no CPT 10µM, TDP1 cell CPT 21µM (no result: TDP1 block)
CC1(C)CC(N=C=O)CC(C)(CN=C=O)C1 (centres undefined)	none (no result: IL1B secr inh, TGFb inhibitor, DT40 TDP1 no CPT, TDP1 cell CPT, HepG2 viability)
O=C([O-])[C@@H]1[O][Sb+]([O][Sb+]2[O][C@H]([C@H](O)CO)[C@H](O)[C@H](C(=O)[O-])[O]2)[O][C@H]([C@H](O)CO)[C@@H]1O	none (no result: IL1B secr inh, TGFb inhibitor, DT40 TDP1 no CPT, TDP1 cell CPT, HepG2 viability)
CCOC(=O)N1CCN(C(=O)c2cc(-c3ccc(OCC)cc3)nc3ccccc23)CC1	DT40 TDP1 no CPT 3.7µM, TDP1 cell CPT 4.6µM
COc1ccccc1CNC(=O)CC(c1ccc(C)cc1)N1Cc2ccccc2C1=O (centres undefined)	DT40 TDP1 no CPT inconclusive, TDP1 cell CPT inconclusive (no result: IL1B secr inh)
O=C(c1ccccc1)N1CCN(c2cc(Cl)nc3cc(-c4cccc(Cl)c4)nn23)CC1	DT40 TDP1 no CPT 4.6µM, TDP1 cell CPT 16µM (no result: TDP1 block)
COc1ccc(-c2oc3ncn4nc(COc5cccc(C)c5C)nc4c3c2-c2ccc(OC)cc2)cc1	none (no result: IL1B secr inh, TDP1 block)
COc1ccc(C2=NN(C(=O)c3cccs3)C(c3ccccc3OC)C2)cc1OC (centres undefined)	IL1B secr inh -84.1, DT40 TDP1 no CPT inconclusive, TDP1 cell CPT inconclusive
Cc1[nH]c2ccccc2c1C(c1ccccn1)N1CCCC1 (centres undefined)	DT40 TDP1 no CPT 16.4µM, TDP1 cell CPT inconclusive
COc1ccc(-c2cc3nc(-c4ccccc4)cc(N4CCN(C(=O)c5ccccc5)CC4)n3n2)cc1	DT40 TDP1 no CPT 4.1µM, TDP1 cell CPT 15µM (no result: TDP1 block)
CN(Cc1cn(Cc2cccc(C(F)(F)F)c2)nn1)C1CN(Cc2cn(Cc3cccc(C(F)(F)F)c3)nn2)S(=O)(=O)C1 (centres undefined)	IL1B secr inh inconclusive, DT40 TDP1 no CPT 13µM, TDP1 cell CPT 13µM (no result: TGFb inhibitor, TDP1 block, HepG2 viability)
CCn1c(SCc2ccccc2)nc2c1c(=O)[nH]c(=O)n2C	DT40 TDP1 no CPT 18µM, TDP1 cell CPT inconclusive (no result: TDP1 block)
N#Cc1nc(-c2ccc(OCc3ccccc3Cl)cc2)oc1N1CCC(C(N)=O)CC1	none (no result: IL1B secr inh)
COCC1CCCN(Cc2ccc3c(c2)CN(C(=O)c2cn4ccc(C)cc4n2)CCO3)C1 (centres undefined)	none (no result: IL1B secr inh, TGFb inhibitor, TDP1 block, HepG2 viability)
CCN(CCS(=O)(=O)c1ccc(Cl)cc1)C(=O)Nc1ccccc1	none
CN(C)C(=O)c1ccc(Nc2nc(-c3cccs3)nc3ccccc23)cc1	IL1B secr inh -74, DT40 TDP1 no CPT 7.3µM, TDP1 cell CPT 10µM (no result: TDP1 block)
C=CCNc1ncnc2ccccc12	TDP1 cell CPT inconclusive
Cc1c(C(=O)Nc2ccccn2)oc2c(Cl)cccc12	DT40 TDP1 no CPT inconclusive (no result: TDP1 block)
